Source: PMC4666376, “Characterisation of aptamer–target interactions by branched selection and high-throughput sequencing of SELEX pools”

Each sequence was assayed against PAI-1 wild type, active (human, UniProt P05121 24-402) (assay: branched SELEX with high-throughput sequencing; PAI-1 immobilised on monoclonal anti-PAI-1 antibody mAb-1; HBS (10 mM HEPES pH 7.4, 140 mM NaCl), 2 mM MgCl2, 2 mM CaCl2, 0.1% BSA; RNA pool 100 nM; PAI-1 captured on antibody-coated wells; 45 min; binding temperature not stated (PAI-1 capture at room temperature); high values mean tight binding). Settings: protein: recombinant; tags: N-terminal His6; structured_RNA; 2'-F pyrimidines.
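Also: Pool frequency after one selection round with this target divided by frequency before selection.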

Chain of PAI-1 wild type, active (P05121 24-402): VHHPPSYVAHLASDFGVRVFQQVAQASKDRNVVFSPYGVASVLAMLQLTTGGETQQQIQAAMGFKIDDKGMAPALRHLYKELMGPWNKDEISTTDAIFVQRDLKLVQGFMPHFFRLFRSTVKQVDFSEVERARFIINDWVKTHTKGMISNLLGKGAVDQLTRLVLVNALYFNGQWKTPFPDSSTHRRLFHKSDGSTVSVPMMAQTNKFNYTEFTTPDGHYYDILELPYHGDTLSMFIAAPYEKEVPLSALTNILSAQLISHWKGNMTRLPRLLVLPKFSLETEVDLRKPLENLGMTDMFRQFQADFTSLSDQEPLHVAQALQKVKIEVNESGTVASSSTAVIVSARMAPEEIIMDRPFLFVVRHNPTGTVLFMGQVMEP

Sequence	binding signal [enrichment factor]
GGGGCCACCAACGACAUUCAGCGAUGUAGUGCACAUUGCACGACCAUGAUGGAGUUGAUAUAAAUAGUGCCCAUGGAUC	0.44
GGGGCCACCAACGACAUUUGCAUAAUGCAUCUAUAGUCGCUAGAGACUAGCUCGUUGAUAUAAAUAGUGCCCAUGGAUC	1.69
GGGGCCACCAACGACAUUUAGCACCAGCUAACCGUACGCUCAACGCGUAGUUCGUUGAUAUAAAUAGUGCCCAUGGAUC	5.48
GGGGCCACCAACGACAUUUAUCGAAUUGAUAACCUUACGCGAGAGCGUAGUUCGUUGAUAUAAAUAGUGCCCAUGGAUC	9.69
GGGGCCACCAACGACAUUUAGGGUGCCGAUCAUGUCACGUAGGCAUCCGAUACGUUGAUAUAAAUAGUGCCCAUGGAUC	0.62
GGGGCCACCAACGACAUUUCCUAAACAGGAUCUAUACUCCUAGCGAGUAGUUCGUUGAUAUAAAUAGUGCCCAUGGAUC	3.43
GGGGCCACCAACGACAUUUGGACUGAAUCCAACCUUAUGCGUAAGCAUAGUUCGUUGAUAUAAAUAGUGCCCAUGGAUC	3.55
GGGGCCACCAACGACAUUGUACCACGUAGGAUGAAGUCAUCCGAUCACAGUGUUGAUAUAAAUAGUGCCCAUGGAUC	1.37
GGGGCCACCAACGACAUUUGCACACCACGUAGGCAAAUUGCCGAUCGUGCUAUGUUGAUAUAAAUAGUGCCCAUGGAUC	1.3
GGGGCCACCAACGACAUUGUACUGUAGUCUUGAUUUUAAGACGACCAAAUGUAGUUGAUAUAAAUAGUGCCCAUGGAUC	1.02
GGGGCCACCAACGACAUUUGUCAACCGAUCACGCUUAUAGAGCGACCACGUAGGUUGAUAUAAAUAGUGCCCAUGGAUC	5.14
